Experimental data reported in PubChem BioAssay.
The source made the active and inactive calls.

system: PRMT1 (protein arginine N-methyltransferase 1); experiment: PRMT1 binders on small-molecule microarrays, primary screen, biochemical, small-molecule microarray, 635 nm fluorescence (AID 1088); conditions: small-molecule microarray binding, higher = more signal;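 note: binding of Prmt1 protein to compounds spotted on small-molecule microarray slides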

Row | Structure (SMILES) | composite z-score
1 | CC(C)(C)OC(=O)CC[C@@]1(C(=O)N2CCCCC2)N=C(c2ccc(OCCCO)cc2)O[C@@H]1c1ccccc1CN=[N+]=[N-] | 1.54
2 | CC(C)C(CO)N1C(=O)[C@@H]2[C@H]3C(=O)OCC=C[C@H]3OC23C=CCN(CCN2CCOCC2)C(=O)[C@@H]13 (some centres not stated) | 0.598
3 | CN1C(=O)C2C=CC(C(O)c3cccc4ccccc34)N(NC(=O)OC(C)(C)C)C2C1=O (configuration not stated) | 1.25
4 | COCCOC(=O)N1C(=O)[C@@]2(c3cc(C#Cc4ccc(OC)cc4)ccc31)[C@H](C(=O)N1CCc3cc(OC)c(OC)cc3C1)[C@H]1C(=O)O[C@H](c3ccccc3)[C@H](c3ccccc3)N1[C@@H]2c1ccc(OCCO)cc1 | 1.33
5 | CCOC(=O)C1=CC[C@@H](c2ccccc2)N(S(=O)(=O)c2ccc(C)cc2)[C@H]1C=C(C)C | 1.54
6 | C[N+](C)(C)CCCC[C@@H]1NC(=O)[C@H]2C[C@@H](C(=O)NCCCCCCN)[C@@H](c3cccc(OCCO)c3)N2C1=O | 1.54
7 | COC(=O)C(CC#Cc1ccc2c(c1)[C@]1(C(=O)N2)[C@H](c2ccc(O)cc2)N2[C@H](c3ccccc3)[C@H](c3ccccc3)OC(=O)[C@H]2[C@@H]1C(N)=O)C(=O)OC | -1.37
8 | CCOc1cc(C(O)C2C=CC3C(=O)NC(=O)C3N2Nc2ccccn2)ccc1O (configuration not stated) | -0.0438
9 | C[N+](C)(C)CCCCCCNC(=O)[C@@H]1C[C@@H]2C(=O)NCC(=O)N2[C@@H]1c1cccc(OCCO)c1 | 1.55
10 | O=C1c2ccccc2C(=O)C2CC([C@H]3Oc4ccccc4S(=O)(=O)N4CCC[C@@H]34)=CCC12 (some centres not stated) | -0.739
11 | CCCc1cc2c(n1Cc1ccc(OC)cc1)C(C)C1CN(C(=O)c3ccccc3)C(C)(C(=O)OC)C21 (configuration not stated) | 1.34
12 | CC(=O)NCCCC[C@@H]1NC(=O)[C@@H]2C[C@H](C(=O)NCCCC[N+](C)(C)C)[C@H](c3cccc(OCCO)c3)N2C1=O | -0.598
13 | [N-]=[N+]=Nc1ccccc1[C@@H]1OC(c2ccc(OCCCO)cc2)=N[C@]1(CCS(=O)(=O)c1ccccc1)C(=O)NCc1ccccc1 | 1.13
14 | CN(C)CCCC[C@@H]1NC(=O)[C@H]2C[C@@H](C(=O)NCCCCCCNC(=O)CS)[C@@H](c3ccc(O)cc3)N2C1=O | 1.17
15 | COC(=O)[C@@]1(Cc2ccc(OC)cc2)[C@H]2c3cc(C(=O)N4CCCC4)n(Cc4ccc(C)o4)c3C[C@H]2CN1C(=O)c1ccccc1 | 0.622
16 | O=C1N(Cc2ccccc2)c2ccccc2[C@H]2OC(c3ccc(OCCCO)cc3)=N[C@@]12CCS(=O)(=O)c1ccccc1 | 1.54
17 | COCCCNC(=O)[C@]1(Cc2ccccc2)N=C(c2ccc(OCCCO)cc2)O[C@@H]1c1ccccc1N=[N+]=[N-] | 1.56
18 | CCCCC(=C=CC[C@H](O)c1cccc(OCCO)c1)C[C@H](O)COCc1ccccc1 | 0.494
19 | COC(=O)c1ccc(OC)c(/C=C\CC(CCc2ccccc2)OC(=O)c2ccncc2)c1 (configuration not stated) | -0.0105
20 | COc1ccc([Si](C)(C)[C@H]2[C@H](CC(=O)N3CCC[C@H]3CO)O[C@@]3(C(=O)N(Cc4ccc(N5C(=O)c6cccc7cccc5c67)cc4)c4ccccc43)[C@@H]2C)cc1 | 1.54
21 | COc1cc(NN2C(C(O)c3ccc(I)cc3)C=CC3C(=O)N(C)C(=O)C32)cc(OC)c1OC (configuration not stated) | 0.0146
22 | C=CCC(OC(C)=O)[C@@H]1[C@@H](N(Cc2ccc(-c3ccccc3)cc2)C(=O)c2cccc3ccccc23)c2cc(OCCCO)ccc2N1C(=O)c1ccc2ccccc2n1 (some centres not stated) | 0.171
23 | C=CCC(OC(C)=O)[C@@H]1[C@@H](N(Cc2cccc3ccccc23)C(=O)Cc2ccc(F)cc2)c2cc(OCCCO)ccc2N1C(=O)Cc1ccc(OC)cc1 (some centres not stated) | -0.151
24 | O=C1O[C@H](c2ccccc2)[C@H](c2ccccc2)N2[C@H]1[C@@H](C(=O)N1CCN(c3ncccn3)CC1)[C@]1(C(=O)Nc3ccc(C#CCCO)cc31)[C@H]2c1ccccc1OCCO | 1.54
25 | COC(=O)[C@@]1(Cc2ccccc2)[C@H]2c3cc(C(=O)N4CCCC4)n(CCO)c3C[C@H]2CN1C(=O)c1ccccc1 | 0.718
26 | COCCCNC(=O)[C@@]1(Cc2ccccc2I)c2ccccc2C(=O)N(Cc2ccccc2Cl)[C@H]1c1ccc(CO)cc1 | 0.34

system: not listed separately; experiment: yeast growth modulation, basal conditions, primary screen, YJM789 clinical isolate, OD600, 24 h (AID 1089);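 note: growth of clinical yeast isolate S. cerevisiae YJM 789 seeded 1000 cells per well; test concentration not given here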; conditions: S. cerevisiae YJM789 growth, higher = more signal, called active from +8 up or from −8 down

Row | Structure (SMILES) | z-score
27 | COC(=O)[C@@]1(Cc2ccc(OC)cc2)[C@H]2c3cc(C(=O)N(C)C)n(Cc4cc(C)n(C)n4)c3C[C@H]2CN1C(=O)c1ccccc1 | 0.296 (inactive)
28 | O=C(NCc1ccccc1)[C@]1(Cc2ccccc2)N=C(c2ccc(OCCCO)cc2)O[C@@H]1c1ccccc1 | 1.83 (inactive)
29 | [N-]=[N+]=NCc1ccccc1[C@H]1OC(c2ccc(OCCCO)cc2)=N[C@@]1(Cc1ccccc1N=[N+]=[N-])C(=O)N1CCCCC1 | 0.401 (inactive)
30 | COCCOC(=O)N1C(=O)[C@@]2(c3ccccc31)[C@H](c1ccc(OCCO)cc1)N1[C@H](c3ccccc3)[C@H](c3ccccc3)OC(=O)[C@H]1[C@@H]2C(=O)NC[C@H](O)c1ccccc1 | 2.2 (inactive)
31 | COc1ccc(C(=O)Nc2ccc3c(c2)[C@]2(O[C@@H](CCO)[C@H]([Si](C)(C)c4ccc(OC)cc4)[C@H]2C)C(=O)N3Cc2ccccc2)cc1 | 0.122 (inactive)
32 | CN(C)C(=O)[C@]1(Cc2ccccc2N=[N+]=[N-])N=C(c2ccc(OCCCO)cc2)O[C@@H]1c1ccccc1CN=[N+]=[N-] | -2.13 (inactive)
33 | COCCOC(=O)N1C(=O)[C@@]2(c3cc(C#Cc4ccc(OC)cc4)ccc31)[C@H](C(=O)N1CCc3cc(OC)c(OC)cc3C1)[C@H]1C(=O)O[C@H](c3ccccc3)[C@H](c3ccccc3)N1[C@@H]2c1ccc(O)cc1 | 1.99 (inactive)
34 | COc1ccc(C#Cc2ccc3c(c2)[C@]2(C(=O)N3)[C@H](C(N)=O)[C@H]3C(=O)O[C@H](c4ccccc4)[C@H](c4ccccc4)N3[C@@H]2c2ccc(O)cc2)cc1 | 1.47 (inactive)
35 | COc1ccc([Si](C)(C)[C@@H]2[C@@H](CCO)O[C@]3(C(=O)N(Cc4ccccc4)c4ccc(N5C(=O)COc6ccccc65)cc43)[C@H]2C)cc1 | 1.56 (inactive)
36 | CC(C)(C)OC(=O)CC[C@@]1(C(=O)N2CCCCC2)N=C(c2ccc(OCCCO)cc2)O[C@@H]1c1ccccc1CN=[N+]=[N-] | -0.492 (inactive)
37 | CC(C)C(CO)N1C(=O)[C@@H]2[C@H]3C(=O)OCC=C[C@H]3OC23C=CCN(CCN2CCOCC2)C(=O)[C@@H]13 (some centres not stated) | 1.21 (inactive)
38 | CN1C(=O)C2C=CC(C(O)c3cccc4ccccc34)N(NC(=O)OC(C)(C)C)C2C1=O (configuration not stated) | -1.04 (inactive)
39 | COCCOC(=O)N1C(=O)[C@@]2(c3cc(C#Cc4ccc(OC)cc4)ccc31)[C@H](C(=O)N1CCc3cc(OC)c(OC)cc3C1)[C@H]1C(=O)O[C@H](c3ccccc3)[C@H](c3ccccc3)N1[C@@H]2c1ccc(OCCO)cc1 | 2.2 (inactive)
40 | CCOC(=O)C1=CC[C@@H](c2ccccc2)N(S(=O)(=O)c2ccc(C)cc2)[C@H]1C=C(C)C | 0.465 (inactive)
41 | C[N+](C)(C)CCCC[C@@H]1NC(=O)[C@H]2C[C@@H](C(=O)NCCCCCCN)[C@@H](c3cccc(OCCO)c3)N2C1=O | -0.0132 (inactive)
42 | COC(=O)C(CC#Cc1ccc2c(c1)[C@]1(C(=O)N2)[C@H](c2ccc(O)cc2)N2[C@H](c3ccccc3)[C@H](c3ccccc3)OC(=O)[C@H]2[C@@H]1C(N)=O)C(=O)OC | -0.731 (inactive)

Row | Structure (SMILES) | z-score
43 | CCOc1cc(C(O)C2C=CC3C(=O)NC(=O)C3N2Nc2ccccn2)ccc1O (configuration not stated) | 0.128 (inactive)
44 | C[N+](C)(C)CCCCCCNC(=O)[C@@H]1C[C@@H]2C(=O)NCC(=O)N2[C@@H]1c1cccc(OCCO)c1 | -0.947 (inactive)
45 | O=C1c2ccccc2C(=O)C2CC([C@H]3Oc4ccccc4S(=O)(=O)N4CCC[C@@H]34)=CCC12 (some centres not stated) | 0.151 (inactive)
46 | CCCc1cc2c(n1Cc1ccc(OC)cc1)C(C)C1CN(C(=O)c3ccccc3)C(C)(C(=O)OC)C21 (configuration not stated) | 0.461 (inactive)
47 | CC(=O)NCCCC[C@@H]1NC(=O)[C@@H]2C[C@H](C(=O)NCCCC[N+](C)(C)C)[C@H](c3cccc(OCCO)c3)N2C1=O | 0.408 (inactive)
48 | [N-]=[N+]=Nc1ccccc1[C@@H]1OC(c2ccc(OCCCO)cc2)=N[C@]1(CCS(=O)(=O)c1ccccc1)C(=O)NCc1ccccc1 | 0.728 (inactive)
49 | CN(C)CCCC[C@@H]1NC(=O)[C@H]2C[C@@H](C(=O)NCCCCCCNC(=O)CS)[C@@H](c3ccc(O)cc3)N2C1=O | -1.22 (inactive)
50 | COC(=O)[C@@]1(Cc2ccc(OC)cc2)[C@H]2c3cc(C(=O)N4CCCC4)n(Cc4ccc(C)o4)c3C[C@H]2CN1C(=O)c1ccccc1 | -19.7 (active)
51 | O=C1N(Cc2ccccc2)c2ccccc2[C@H]2OC(c3ccc(OCCCO)cc3)=N[C@@]12CCS(=O)(=O)c1ccccc1 | 1.19 (inactive)
52 | COCCCNC(=O)[C@]1(Cc2ccccc2)N=C(c2ccc(OCCCO)cc2)O[C@@H]1c1ccccc1N=[N+]=[N-] | -0.499 (inactive)
53 | CCCCC(=C=CC[C@H](O)c1cccc(OCCO)c1)C[C@H](O)COCc1ccccc1 | -0.646 (inactive)
54 | COC(=O)c1ccc(OC)c(/C=C\CC(CCc2ccccc2)OC(=O)c2ccncc2)c1 (configuration not stated) | -0.272 (inactive)
55 | COc1ccc([Si](C)(C)[C@H]2[C@H](CC(=O)N3CCC[C@H]3CO)O[C@@]3(C(=O)N(Cc4ccc(N5C(=O)c6cccc7cccc5c67)cc4)c4ccccc43)[C@@H]2C)cc1 | -0.631 (inactive)
56 | COc1cc(NN2C(C(O)c3ccc(I)cc3)C=CC3C(=O)N(C)C(=O)C32)cc(OC)c1OC (configuration not stated) | 0.896 (inactive)
57 | C=CCC(OC(C)=O)[C@@H]1[C@@H](N(Cc2ccc(-c3ccccc3)cc2)C(=O)c2cccc3ccccc23)c2cc(OCCCO)ccc2N1C(=O)c1ccc2ccccc2n1 (some centres not stated) | -0.288 (inactive)
